Screens from PubChem BioAssay.
MOR-DOR inv ag = inverse agonist of human OPRM1-OPRD1 heterodimerization | AID 504357 | P35372+P41143 | 340,000 tested, 0.21% active | cell-based MOR-DOR heterodimer luminescence, inverse agonism | inhibition, % at 9.3 µM; in the data active = inhibition above about 22%, passing the limit was not always enough;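 also: 0% = cells with DMSO and 100% = wells without cells with DMSO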
HTR5A inv ctr = inverse agonist of human HTR5A in OPRM1-OPRD1 counter-screen; P47898; HTR5A cell line, luminescence, inverse agonism; inhibition, % at 9.3 µM; 340,000 tested, 0.083% active; in the data active = inhibition mostly above about 23%, no sharp cut-off; inactive = mostly below about 18%;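 also: 0% = cells with DMSO and 100% = no-cell wells with DMSO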
Target sequence (P47898 whole entry, looked up): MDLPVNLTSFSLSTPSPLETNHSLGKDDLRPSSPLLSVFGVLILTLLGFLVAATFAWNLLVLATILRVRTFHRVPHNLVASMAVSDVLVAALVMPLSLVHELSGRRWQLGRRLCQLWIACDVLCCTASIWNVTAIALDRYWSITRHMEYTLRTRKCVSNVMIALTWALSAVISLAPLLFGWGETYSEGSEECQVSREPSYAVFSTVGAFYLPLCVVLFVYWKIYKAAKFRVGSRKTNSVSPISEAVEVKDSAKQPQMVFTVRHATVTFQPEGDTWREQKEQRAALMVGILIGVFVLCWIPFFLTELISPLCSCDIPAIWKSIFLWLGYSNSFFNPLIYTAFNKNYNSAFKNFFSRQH
MOR-DOR ag-1 = agonists of human mu-delta opioid receptor heterodimerization | AID 504326 | P35372+P41143 | cells, OPRM1-OPRD1 heterodimerization, luminescence | activation, % at 9.3 µM | 340,000 tested, 0.3% active;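 also: 0% = vehicle-treated cells and 100% = reference agonist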
Bfl-1 A1 inh = inhibitors of the anti-apoptotic protein A1, read as caspase activation; 330,000 tested, 0.066% active; AID 2462; caspase activation, % (test concentration not listed); MEF A1-2A-BIM cells, Caspase-Glo 3/7 luminescence, 3 h; percent of clofoctol response, vehicle zero;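 active = over half of replicate activation scores above 10%, or exactly half above 10 with the replicate mean above 10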
HTR5A ag = counter-screen for OPRM1-OPRD1 agonists: human HTR5A agonism | HTR5A agonist assay, luminescence, cell-based | activation, % at 9.3 µM | 340,000 tested, 0.61% active | AID 504692; in the data active = activation mostly above about 9.5%, no sharp cut-off; inactive = mostly below about 7.6%;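 also: 0% = cells with vehicle only and 100% = reference agonist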
MOR-DOR ag-2 = counter-screen for HTR5A agonists: OPRM1-OPRD1 heterodimerization agonism | shares compounds with HTR5A ag | U2OS counter-screen cells, complementation luminescence, 3 h | activation, % at 9.3 µM | 800 tested, 13% active | AID 504913
HTR5A ag conf = HTR5A (human) agonism, confirmation. shares compounds with HTR5A ag. HTR5A agonist cell assay, luminescence. activation, % at 9.3 µM. 800 tested, 17% active. AID 504915; in the data active = activation above about 17%;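 also: 0% = cells with vehicle only and 100% = full reference agonist response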
* = called active by the depositor; / = no result given; ! = not active in a repeat. This is a sample that favours compounds with a hit; in the whole collection about 1.1% have one here. Rule as the data show it, unless noted: active = activation above about 18%; inactive = the rest.

SMILES	MOR-DOR inv ag	HTR5A inv ctr	MOR-DOR ag-1	Bfl-1 A1 inh	HTR5A ag	MOR-DOR ag-2	HTR5A ag conf
Cc1cccc(NC(=O)c2cc3c(s2)-c2c(C)cccc2OC3)n1	-12	2	2	-12	7	/	/
COc1ccc(-c2csc(-c3cc4ccccc4oc3=N)n2)cc1	0	0	0	0	0	/	/
CC(c1ccc(O)cc1)(c1ccc(O)cc1)c1ccc(CCBr)cc1	6	-53	-1	0	15*	7	3
CN1CCS/C1=C/C=C1/SC(=S)N(Cc2ccccc2)C1=O	23	2	-4	2	0	/	/
O=C(Nc1ccccc1)c1ncoc1-c1ccc(Cl)cc1	-14	-50	3	1	19*	2	2
Cc1nonc1C1CCCN1Cc1cn[nH]c1-c1ccc(-c2ccccc2)cc1 (centres undefined)	-21	19	4	0	-1	/	/
CCCCC1CCC(C(=O)Nc2ccc(S(=O)(=O)Nc3nccs3)cc2)CC1 (centres undefined)	-1	-25	0	0	2	/	/
Cc1ccc(C(=O)O/N=C2\CCSc3ccc(C)cc32)cc1	-1	-89	0	1	37*	2	1
Cc1cc(C)c2c(c1)SC1=NC(c3ccccc3)(C(F)(F)F)NC(=O)N12 (centres undefined)	-30	8	5	-2	16*	3	5
Cc1onc(-c2c(F)cccc2Cl)c1C(=O)N(Cc1ccccc1)C(C)C	-3	2	1	0	-1	/	/
CC(=O)CCc1ccc(OCCCOc2cccc3cccnc23)cc1	-11	-19	2	0	23*	1	13
C/C(=N/NC(=O)c1ccccc1)c1ccc(NC(=O)C(F)(F)F)cc1	15	-19	-2	0	8	/	/
O=C(NCc1ccc2c(c1)OCO2)c1cnc2n(c1=O)CCS2	5	-53	-1	0	19*	0	0
Cc1ccc(-c2nc3ccccc3nc2NN)cc1	3	-7	-1	-11	-1	/	/
CCn1c(C)nc2cc(C(=O)N/N=C/c3ccc(OC)c(O)c3)ccc21	-1	-27	0	0	14*	0	-1
O=C(CSc1ccc(-c2ccc(F)cc2)nn1)NCc1ccco1	-9	-50	2	-1	19*	2	0
C/C(=N\Nc1nc(N2CCCCC2)nc(N2CCOCC2)n1)c1ccccc1O	/	/	/	-1	/	/	/
CCCc1cc(=O)oc2c(C)c(OCC(=O)NCCN3CCOCC3)ccc12	16	26	-3	1	-1	/	/
CCCCC(=O)Nc1ccc(Br)cc1C(=O)O	4	4	-1	0	3	/	/
COc1ccc(CN(C(=O)CSc2nnc(-c3ccc(F)cc3)o2)c2ccc(F)cc2)cc1	-14	-18	3	1	7	/	/
COc1ccc(CCNC(=O)COc2ccc(N(C)S(=O)(=O)c3ccc(C)cc3)cc2)cc1	-1	1	0	-1	16*	-1	-4
O=C(O)c1cc(-c2ccco2)nc2ccc(Br)cc12	-13	-47	3	0	18*!	42*	4
O=c1[nH]cnc(O)c1C(c1ccc2c(c1)OCO2)c1c(O)nc[nH]c1=O	8	-3	-2	0	17*	0	2
CCC(C)(C)C1CCC(NC(=O)N2CCN(c3ccccc3O)CC2)CC1 (centres undefined)	-30	-15	4	0	15*	6	0
CN(C)Cc1c(O)ccc2occ(C(=O)c3ccccc3)c12	3	14	-1	1	19*	1	47*
Cc1ccc2nc(-c3ccc(O)cc3)c(Nc3ccc4c(c3)OCCO4)n2c1	-14	-166	2	0	22*	1	58*
O=C(COC(=O)c1cccnc1)c1ccc(Cl)cc1	17	12	-3	1	1	/	/
CCOc1nc(CC(C)C)c2c(c1C#N)CC(C)(C)OC2	-23	3	4	0	16*	6	-1
